CYP2C19 inhib: blockers of cytochrome P450 2C19 activity – biochemical, luminescence, ADME assay, primary screen | P33261 | CYP2C19 Supersomes, luciferin-H EGE luminescence, 30 min | inhibition, % at 5 µM | actives 21% (n = 96,000);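 active means CYP2C19 inhibition above a set limit at 5 µM in the primary screen, cut at about 50% in these data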;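 further: plate controls were negative control wells for no effect and 2.5 mM tranylcypromine positive control for full effect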
CYP2C19 activ: human CYP2C19 activators, primary screen, biochemical, luminescence; 96,000 tested, under 10 active; activation factor at 5 µM; recombinant CYP2C19, luciferin-H EGE luminescence; stronger effect = higher value; 0 = fully inhibited enzyme, 1 = untreated enzyme; Cytochrome P450 2C19 (Homo sapiens), P33261;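 active means activation factor of at least 2 at 5 µM in the primary screen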;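 further: 0 = wells with 2.5 mM tranylcypromine and 1 = vehicle-only wells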
CYP2C9 act: human CYP2C9 activators, primary screen, biochemical, luminescence; Cytochrome P450 2C9 (Homo sapiens), P11712; recombinant CYP2C9, luciferin-H conversion; stronger effect = higher value; factor 1 = untreated enzyme, 0 = blocked; activation factor at 5 µM; actives 1.4% (n = 96,000);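 active means activation factor of 2 or more for CYP2C9 at a 5 µM dose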;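 further: 0 = sulfaphenazole-blocked wells and 1 = vehicle-only wells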
Cav32 inh: Cav3.2 calcium influx blockers – cell-based, Fluo-4 calcium fluorescence, FDSS, MLSMR library, primary screen; Cav3.2-expressing cells; stronger effect = lower value; Voltage-dependent T-type calcium channel subunit alpha-1H (Homo sapiens), O95180; actives 4% (n = 100,000); B-score at 10 µM; AID 449739, 2010;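 active means single-dose well whose peak fluorescence ratio is a statistical outlier from its plate by either plate-standardised score or position-corrected B-score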
CYP2C9 inh: blockers of cytochrome P450 2C9 activity – biochemical, luminescence, ADME assay, primary screen; CYP2C9 Supersomes, luciferin-H conversion; inhibition, % at 5 µM; actives 20% (n = 96,000); P11712;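 active means blocking of liver enzyme CYP2C9 beyond about 50% at 5 µM, limit read from the data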
* marks the source's active call; other numbers are inactive results; · = not tested or not shown. Only some compounds are listed: those with a hit (about 27% of all), similar ones and a draw of the others.

SMILES	CYP2C19 inhib	CYP2C19 activ	CYP2C9 act	Cav32 inh	CYP2C9 inh
Cc1cc(C)nc(SCC(=O)Nc2ccc(Br)cn2)n1	81*	0.2	0.8	-0.98	16
Cc1ccc(S(=O)(=O)N2CCC(C(=O)N3CCC[C@H]3C(=O)NCc3ccco3)CC2)cc1	1	1	1.1	-0.019	-5
Cc1ccc(N(C(=O)Cc2c[nH]c3ccccc23)C(C(=O)NC2CCCCC2)c2ccco2)cc1 (stereo not given)	84*	0.2	0.1	-4.8*	94*
CC1(C)NC(=O)N(CCCOc2ccc3c(c2)CCC3)C1=O	90*	0.1	0.9	0.46	11
COc1ccc(-c2cc3nc(C)c(CCC(=O)NCc4ccco4)c(C)n3n2)c(OC)c1	·	·	·	1.1	·
COCCn1c(-c2ccc(OC(F)(F)C(F)C(F)(F)F)cc2)nc2c1c(=O)[nH]c(=O)n2CC(C)C (stereo not given)	28	0.7	0.8	-0.49	20
CCCS(=O)(=O)c1c(S(=O)(=O)CCC)c2c(N)cccn2c1C(=O)c1ccc(F)cc1	66*	0.3	0.3	-3	68*
Cc1ccc(C)c(Cn2nnc3c(=O)[nH]c(C4CCCN(C(=O)C5CCCCC5)C4)nc32)c1 (stereo not given)	73*	0.3	0.1	-1.1	89*
O=C(COc1ccc2oc(-c3ccccc3)cc(=O)c2c1)NCc1ccco1	24	0.8	0.4	-0.074	58*
COc1ccc(C(CC(=O)c2ccccc2)C2CCCCC2=O)cc1 (stereo not given)	53*	0.5	0.8	·	17
O=C1N[C@@H](Cc2cn(S(=O)(=O)c3ccc(F)cc3)c3ccccc23)C(=O)N[C@H]1Cc1ccccc1	·	·	·	0.015	·
Cn1c(=O)c2c(nc(CN3CCN(CCO)CC3)n2Cc2cccc3ccccc23)n(C)c1=O	41	0.6	0.7	0.27	35
COc1ccc(NC(=O)CN(c2cc(C)cc(C)c2)S(=O)(=O)c2c(C)noc2C)cc1OC	14	0.9	0.5	0.14	50*
C=CCn1c(SCC(=O)/C(C#N)=C(\C)N)nnc1C1CCCCC1	78*	0.2	1	1.2	-3
O=c1oc(-c2ccccc2Cl)nc2ccsc12	77*	0.2	0.9	-1.8	14
Cc1cc(C(=O)Nc2c(F)cc(F)cc2Br)no1	-1	1	1.1	-0.021	-8
O=c1cc(N2CCN(c3ccc(F)cc3)CC2)[nH]c(=O)n1Cc1ccc(F)cc1	5	0.9	1	-8.8*	2
CCOC(=O)C1=C(O)c2ccccc2C(=O)/C1=C\c1ccc(CC)cc1	89*	0.1	0	-4.6	97*
Cc1ccc(-c2csc(C3C(N)=NC(S)=C(C#N)C34CCCCC4)n2)cc1 (stereo not given)	50	0.5	0.1	-0.39	89*
Cc1cc(C)cc(CC(Cc2nc3ccccc3[nH]2)c2nc3ccccc3[nH]2)c1 (stereo not given)	97*	0	0.2	-6.7*	77*
NC(=O)C1(N2CCCCC2)CCN(Cc2ccc(F)cc2)CC1	13	0.9	1	-4.2*	-2
CN(C=O)CP(=O)(O)CN1CCCCC1	-19	1.2	1.2	·	-20
CCCCNC(=O)Nc1ccc(Br)cn1	82*	0.2	0.5	-0.7	52*
CCOc1ccc2nc(NCCNC(=O)C(C)C)c(C)cc2c1	77*	0.2	0.1	-0.94	94*
Cc1ccc(C(=O)NCCSc2c(C)[nH]c3ccccc23)cc1[N+](=O)[O-]	·	·	·	-6.9*	·
SMILES	CYP2C19 inhib	CYP2C19 activ	CYP2C9 act	Cav32 inh	CYP2C9 inh
O=C(O)C1CC=CCC1C(=O)N1CCc2ccccc21 (stereo not given)	·	·	·	0.041	·
COC(=O)c1ccc(NC(=O)CN2CCN(c3cccc(Cl)c3)CC2)cc1	61*	0.4	0.2	-4.6	76*
O=C(CCc1nc(-c2ccccc2)no1)NC1CCCCC1	-3	1	0.7	0.7	33
N#CC1=C(N)SC(N)=C(C#N)C1CCC1CCCCC1	12	0.9	0.8	-0.11	25
O=C(N1CCN(Cc2ccccc2)CC1)C12CC3CC(CC(C3)C1)C2	99*	0	0.3	0.088	72*
COCCN(CCOC)c1nc(S(=O)(=O)c2ccc(C)cc2)c(Cl)s1	81*	0.2	0.4	-1.2	56*
Cc1noc(C)c1CSCC(=O)NC1=NCCS1	35	0.7	0.7	1.2	28
O=C(Nc1cccc(NC(=O)c2ccc(-c3ccc(Br)cc3)o2)c1)c1ccco1	·	·	·	-3.4	·
O=C(Nc1cnccn1)c1cccs1	-10	1.1	1.1	-0.11	-9
CCOc1cc(N2CCOCC2)c(OCC)cc1NC1=NCCCCC1	15	0.8	0.9	-0.63	6
O=C(Cn1c(NCCO)nc2ccccc21)c1ccc(Cl)cc1	8	0.9	1	-0.75	5
c1ccn2c(SCc3cn4ccsc4n3)nnc2c1	20	0.8	1	0.55	-3
Clc1ccc(OCCCn2cncn2)cc1Cl	99*	0	0.1	-0.15	92*
CC(O)[C@H]1CNC(=O)C(=O)N1CCC12CC3CC(CC(C3)C1)C2 (stereo not given in full)	·	·	·	0.94	·
O=C1c2ccccc2C(=O)C1c1ccc2ccccc2n1	82*	0.2	0.3	-0.26	74*
CCOC(=O)C1CCCN(C(=O)c2ccc(OCC)cc2)C1 (stereo not given)	38	0.6	0.9	0.037	6
CCOc1ccc(C2CC(c3cccc(OC)c3)n3nc(N)nc3N2)cc1 (stereo not given)	3	1	0.8	1.7	21
O=c1nc(-c2ccccc2)c2cc(Cl)ccc2[nH]1	-8	1.1	0.9	·	10
COc1ccc2c(c1)C1=NN(/C(C)=C\C(C)=O)C(c3ccccc3)C1CC2 (stereo not given)	·	·	·	-0.11	·
Cc1ccc(NC(=O)c2cc(N3C(=O)C4CC=CCC4C3=O)ccc2N2CCOCC2)cc1Cl (stereo not given)	2	1	0.9	-1.5	7
